From the supplement of paper PMC10498489 come the findings set out here.

In all, about 2,300 compounds went through this assay and about 330 (14%) showed activity.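 Rule for the calls: active = median modified Z-score above 1.96; inactive = 1.96 or below.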 Not all results are given here.

The test system of the assay is HepG2 Srxn1-GFP reporter cells (+30 nM CDDO-Me). As to the kind of experiment: Srxn1-GFP intensity median modified Z-score relative to plate median; higher = stronger NRF2 / oxidative stress reporter activation, active = hit call of the paper. The conditions noted are these: 10 µM; exposure time: 24h. The essentials:
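Per-cell cytoplasmic GFP was measured on confocal images of formaldehyde-fixed, Hoechst-stained HepG2 Srxn1-GFP BAC reporter cells, excluding images with fewer than 100 cells. Before this, the cells (20,000 per well, 96-well plates) were co-exposed for 24 h to compound at 10 μM and an NRF2 activator at 30 nM with ≤0.1% DMSO, in three replicate plates. Each value is the median over replicates of the per-plate modified Z-score of GFP intensity. That score was scaled with 1.4826 × median absolute deviation.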
For `NC(O)=NO` [euspeclibcmpd156], the “Srxn1-GFP intensity median modified Z-score” value is 0.197 (inactive).

Regarding `C=C(C)c1cc(O)c(C)cc1O` [euspeclibcmpd1354], the “Srxn1-GFP intensity median modified Z-score” value was 6.7 (active).

On to `CC(C)=CCc1c(O)cc2oc(C)cc(=O)c2c1O` [euspeclibcmpd1412], for which the “Srxn1-GFP intensity median modified Z-score” value was 1.94 (inactive).

With `O=C(O)C1CSCN1` (stereo not given) [euspeclibcmpd1135], the “Srxn1-GFP intensity median modified Z-score” value is -0.116 (inactive).

In the case of `CCCCNc1ccc(C(=O)OCCN(C)C)cc1` [euspeclibcmpd287], the “Srxn1-GFP intensity median modified Z-score” value was -0.0522 (inactive).

As to `O=C(O)Cc1cc(I)c(Oc2ccc(O)c(I)c2)c(I)c1` [euspeclibcmpd1243], the “Srxn1-GFP intensity median modified Z-score” value is 8.98 (active).

Take `O=[N+]([O-])c1cccc2c[nH]nc12` [euspeclibcmpd1788]: the “Srxn1-GFP intensity median modified Z-score” value was -0.00617 (inactive).

In the case of `O=C1C[C@@H](c2ccc(O)cc2)Oc2cc(O)cc(O)c21` [euspeclibcmpd1328], the “Srxn1-GFP intensity median modified Z-score” value was 0.815 (inactive).

For the molecule `O=C(O)C1CSCN1C(O)c1ccc(O)[nH]1` (stereo not given) [euspeclibcmpd1087], the “Srxn1-GFP intensity median modified Z-score” value was -0.1 (inactive).

Regarding `C[C@]12CCC(=O)CC1=C1C[C@@H]1C1C2CC[C@@]2(C)C1[C@@H]1C[C@@H]1[C@@]21CCC(=O)O1` (stereo partly drawn) [euspeclibcmpd608], the “Srxn1-GFP intensity median modified Z-score” value was -0.491 (inactive).

For `CC(=O)OCC(=O)[C@@]1(O)CCC2C3CC=C4CC(=O)C=C[C@]4(C)[C@@]3(Cl)[C@@H](Cl)C[C@@]21C` (stereo not given in full) [euspeclibcmpd1222], the “Srxn1-GFP intensity median modified Z-score” value is -0.43 (inactive).

For the molecule `Cc1ccc(C)c(N2C(=O)c3ccc(C(=O)OCC(=O)N4CCc5ccccc54)cc3C2=O)c1`, the “Srxn1-GFP intensity median modified Z-score” value is 1.06 (inactive).

Consider `OC[C@H]1O[C@@H](Oc2ccc(Cl)cc2)[C@H](O)[C@@H](O)[C@H]1O`, for which the “Srxn1-GFP intensity median modified Z-score” value is 1.18 (inactive).

As for `CS(=O)(=O)OCCCCOS(C)(=O)=O` [euspeclibcmpd40], the “Srxn1-GFP intensity median modified Z-score” value is 1.41 (inactive).

Take `CC(=O)O[C@@H]1C[C@@]2(C)C(CC[C@@H]2C(C)=O)C2CC=C3CC(=O)CC[C@]3(C)C21` (stereo not given in full) [euspeclibcmpd1433]: the “Srxn1-GFP intensity median modified Z-score” value was 0.0291 (inactive).

Take `CC=C(C1=CC(=O)C(OC)=CC1=O)c1ccccc1` [euspeclibcmpd1693]: the “Srxn1-GFP intensity median modified Z-score” value is 3.26 (active).

Consider `Cn1c(SC2CCCCC2=O)nnc1-c1cccc(Br)c1` (stereo not given), for which the “Srxn1-GFP intensity median modified Z-score” value was 4.66 (active).

As to `NCCOB(c1ccccc1)c1ccccc1` [euspeclibcmpd2465], the “Srxn1-GFP intensity median modified Z-score” value is 7.48 (active).

With `O=C(c1ccc(OCCN2CCCCC2)cc1)c1c(-c2ccc(O)cc2)sc2cc(O)ccc12` [euspeclibcmpd831], the “Srxn1-GFP intensity median modified Z-score” value is -0.702 (inactive).

With `CC(C)C(N)C(=O)OCCOCn1cnc2c(=O)[nH]c(=N)[nH]c21` (stereo not given) [euspeclibcmpd757], the “Srxn1-GFP intensity median modified Z-score” value is 0.568 (inactive).

For the molecule `NCCC[C@H](N)CC(=O)NC1CNC(=O)C([C@H]2C[C@H](O)NC(N)=N2)NC(=O)C(C=NC(N)=O)NC(=O)[C@H](CO)NC(=O)[C@H](CO)NC1=O` (stereo not given in full) [euspeclibcmpd994], the “Srxn1-GFP intensity median modified Z-score” value is -0.33 (inactive).

As for `CON(C)C(=O)c1cc(-c2ccccc2)nc2ccccc12`, the “Srxn1-GFP intensity median modified Z-score” value is 1.63 (inactive).

With `N=c1c2ccccc2[nH]c2ccccc12` [euspeclibcmpd350], the “Srxn1-GFP intensity median modified Z-score” value is 15 (active).

As to `O=S(=O)(O)c1cc(I)c(O)c2ncccc12` [euspeclibcmpd2311], the “Srxn1-GFP intensity median modified Z-score” value is -0.435 (inactive).

Turning to `N#CC(c1ccc(Cl)cc1)c1c(Cl)cc(-n2ncc(=O)[nH]c2=O)cc1Cl` (stereo not given) [euspeclibcmpd478], the “Srxn1-GFP intensity median modified Z-score” value was 15 (active).

`NC(=O)CCC(N)C(=O)O` (stereo not given) [euspeclibcmpd1404]: the “Srxn1-GFP intensity median modified Z-score” value is -0.533 (inactive).

On to `CC(C(=O)O)C1CCC2C3CC=C4CC(O)CCC4(C)C3CCC12C` (stereo not given) [euspeclibcmpd1985], for which the “Srxn1-GFP intensity median modified Z-score” value is 0.801 (inactive).

In the case of `CC(=O)O[C@H]1C[C@@H](OC(C)=O)C(C)(C)C2CC(=O)[C@]3(C)C(CC[C@@]4(C)C(C(=O)O)OC(=O)C5OC543)[C@]21C` (stereo not given in full) [euspeclibcmpd1389], the “Srxn1-GFP intensity median modified Z-score” value is -0.386 (inactive).

With `CN1C(=O)OC(C)(C)C1=O` [euspeclibcmpd801], the “Srxn1-GFP intensity median modified Z-score” value was -0.117 (inactive).

For the molecule `COc1c(O)cc2oc3cc(O)c(CC=C(C)C)c(O)c3c(=O)c2c1C=CC(C)C` [euspeclibcmpd1547], the “Srxn1-GFP intensity median modified Z-score” value was 34.4 (active).

With `CC=CC1=C(C(=O)O)N2C(=O)C(NC(=O)C(N)c3ccc(O)cc3)C2SC1` (stereo not given) [euspeclibcmpd754], the “Srxn1-GFP intensity median modified Z-score” value was 0.0492 (inactive).

Regarding `CCOc1cc2c(cc1/C=C/C(=O)N(C)C(C)c1ccc(-n3cncn3)cc1)OC(C)C2` (stereo not given), the “Srxn1-GFP intensity median modified Z-score” value is 0.413 (inactive).

Regarding `CC(=O)O[C@]1(C(C)=O)CCC2C3=CC(C)=C4CC(=O)CCC4(C)C3CCC21C` (stereo not given in full) [euspeclibcmpd180], the “Srxn1-GFP intensity median modified Z-score” value is 0.562 (inactive).

Regarding `O=c1[nH]c(O)cn1/N=C/c1ccc([N+](=O)[O-])o1` [euspeclibcmpd209], the “Srxn1-GFP intensity median modified Z-score” value is 0.292 (inactive).

`CN(C/C=C/C#CC(C)(C)C)Cc1cccc2ccccc12` [euspeclibcmpd767]: the “Srxn1-GFP intensity median modified Z-score” value is 3.24 (active).

`C#C[C@]1(O)CCC2C3CCC4=Cc5oncc5C[C@]4(C)C3CC[C@@]21C` (stereo not given in full) [euspeclibcmpd81]: the “Srxn1-GFP intensity median modified Z-score” value is -0.371 (inactive).

Consider `CN(CCOc1ccc(Cc2sc(=O)[nH]c2O)cc1)c1ccccn1` [euspeclibcmpd2243], for which the “Srxn1-GFP intensity median modified Z-score” value is 0.517 (inactive).

For the molecule `NC(Cc1cc(I)c(Oc2ccc(O)c(I)c2)c(I)c1)C(=O)O` (stereo not given) [euspeclibcmpd346], the “Srxn1-GFP intensity median modified Z-score” value was -0.0135 (inactive).

For the molecule `COc1ccc(C(=O)/C=C/c2ccccc2)cc1` [euspeclibcmpd1565], the “Srxn1-GFP intensity median modified Z-score” value was 26.7 (active).

On to `CC(C)c1c(O)ccc2c1CCC1C(C)(C)CCC[C@]21C` (stereo not given in full) [euspeclibcmpd1572], for which the “Srxn1-GFP intensity median modified Z-score” value was 8.09 (active).

Regarding `CC(C)[N+]1(C)C2CC[C@H]1C[C@@H](OC(=O)C(CO)c1ccccc1)C2` (stereo partly drawn) [euspeclibcmpd162], the “Srxn1-GFP intensity median modified Z-score” value is 0.508 (inactive).

Regarding `NC(=O)CCC(NC(=O)C(N)CO)C(=O)O` (stereo not given) [euspeclibcmpd2427], the “Srxn1-GFP intensity median modified Z-score” value was -0.15 (inactive).

`O=c1c(O)c(-c2ccc(O)c(O)c2)oc2c(O[C@@H]3O[C@H](CO)[C@H](O)[C@@H](O)[C@H]3O)c(O)cc(O)c12` [euspeclibcmpd1755]: the “Srxn1-GFP intensity median modified Z-score” value is -0.613 (inactive).

As to `CC(C)(C)NC(=O)C1CCC2C3CCC4NC(=O)C=C[C@]4(C)C3CC[C@]12C` (stereo not given in full) [euspeclibcmpd849], the “Srxn1-GFP intensity median modified Z-score” value is -0.292 (inactive).

On to `CC(NC(CCc1ccccc1)C(=O)O)C(=O)N1CCCC1C(=O)O` (stereo not given) [euspeclibcmpd609], for which the “Srxn1-GFP intensity median modified Z-score” value is 0.185 (inactive).

Take `Cn1cc(O)[nH]c1=N` [euspeclibcmpd1004]: the “Srxn1-GFP intensity median modified Z-score” value is -0.153 (inactive).

Take `C[N+](C)(CCOc1ccccc1)Cc1ccccc1` [euspeclibcmpd868]: the “Srxn1-GFP intensity median modified Z-score” value is 2.62 (active).

On to `C[C@@H]1CC2C3CC(F)=C4CC(=O)C=C[C@]4(C)[C@@]3(F)[C@@H](O)C[C@]2(C)[C@@]1(O)C(=O)CO` (stereo not given in full) [euspeclibcmpd415], for which the “Srxn1-GFP intensity median modified Z-score” value is -0.177 (inactive).

Consider `COc1ccc(C(=O)/C=C/c2cccc(Cl)c2)cc1`, for which the “Srxn1-GFP intensity median modified Z-score” value was 0.75 (inactive).

As to `O=C(O)CCCCC1CCSS1` (stereo not given) [euspeclibcmpd1157], the “Srxn1-GFP intensity median modified Z-score” value is 0.0225 (inactive).

With `CC(=O)OC1CCC23CC1(C)CCC2C(C)(C)CC3OC(C)=O` (stereo not given) [euspeclibcmpd1983], the “Srxn1-GFP intensity median modified Z-score” value was 0.679 (inactive).

On to `CC(C)C1=CC2=CCC3[C@](C)(CCC[C@]3(C)C(=O)O)C2CC1` (stereo not given in full) [euspeclibcmpd1332], for which the “Srxn1-GFP intensity median modified Z-score” value was -0.234 (inactive).

For the molecule `NC[C@H]1O[C@H](O[C@H]2C(O[C@@H]3O[C@H](CO)[C@@H](O)[C@H]3O)[C@@H](O)[C@H](N)C[C@@H]2N)[C@H](N)[C@@H](O)[C@@H]1O` (stereo not given in full) [euspeclibcmpd1069], the “Srxn1-GFP intensity median modified Z-score” value was -0.384 (inactive).

Take `CCCCCCCCCCC[C@@H](C[C@H]1OC(=O)C1CCCCCC)OC(=O)C(CC(C)C)NC=O` (stereo not given in full) [euspeclibcmpd681]: the “Srxn1-GFP intensity median modified Z-score” value is -0.557 (inactive).

Take `O=c1cc(-c2ccccc2O)oc2cc(O)ccc12` [euspeclibcmpd1982]: the “Srxn1-GFP intensity median modified Z-score” value is -0.161 (inactive).

With `COCCCOc1cc(C[C@@H](C[C@H](N)[C@@H](O)CC(C(=O)NCC(C)(C)C(N)=O)C(C)C)C(C)C)ccc1OC` (stereo not given in full) [euspeclibcmpd873], the “Srxn1-GFP intensity median modified Z-score” value was 0.194 (inactive).

As for `CC[C@]12CCCN3CCc4c(n(c5ccccc45)[C@](O)(C(=O)OC)C1)[C@@H]32` [euspeclibcmpd1043], the “Srxn1-GFP intensity median modified Z-score” value is 1.43 (inactive).

For the molecule `Cc1cccc(C(=O)O)c1O` [euspeclibcmpd1013], the “Srxn1-GFP intensity median modified Z-score” value was -0.315 (inactive).

As to `COc1ccc2c(=O)ccoc2c1` [euspeclibcmpd1397], the “Srxn1-GFP intensity median modified Z-score” value is 0.575 (inactive).

`CC(C)=CCCC(C)[C@@H]1CC[C@]2(C)C3=C(CC[C@@]12C)C1(C)CC[C@H](O)C(C)(C)C1CC3` (stereo not given in full) [euspeclibcmpd2235]: the “Srxn1-GFP intensity median modified Z-score” value was 2.85 (active).

For `Oc1ccc2c(c1)OCC1(O)Cc3cc(O)c(O)cc3C21` (stereo not drawn) [euspeclibcmpd1416], the “Srxn1-GFP intensity median modified Z-score” value was 1.37 (inactive).

Regarding `CO[C@H]1CC(O[C@@H]2/C(C)=C/C[C@@H]3C[C@@H](C[C@]4(CC[C@H](C)[C@@H](C5CCCCC5)O4)O3)OC(=O)C3=CC(C)C(=NO)C4OC/C(=C\C=C\[C@@H]2C)[C@@]34O)O[C@@H](C)C1O` (stereo not given in full) [euspeclibcmpd601], the “Srxn1-GFP intensity median modified Z-score” value is 8.72 (active).

Regarding `OC[C@@H](O)[C@@H](O)[C@@H](O)[C@H](O)[C@@H](O)CO` [euspeclibcmpd1702], the “Srxn1-GFP intensity median modified Z-score” value was -0.744 (inactive).

For the molecule `CC(=O)C1(O)CCC2C3CC(C)=C4CC(=O)C=CC4(C)C3(F)C(O)CC21C` (stereo not given) [euspeclibcmpd1970], the “Srxn1-GFP intensity median modified Z-score” value was -0.646 (inactive).

For the molecule `CCCC(C(=O)OCCN(CC)CC)(c1ccccc1)c1ccccc1` [euspeclibcmpd434], the “Srxn1-GFP intensity median modified Z-score” value was -0.794 (inactive).
